# Data reported in the supplement of paper PMC6555819.
# What was measured:
# Assay in all cases: PBM binding z-score (relative to random genomic background probes); higher = stronger binding; sequences stand for … in GC…GCGATTGACAGCGTAGAATGAAGG
# [1] = test system: RARb homodimer (NR concentration 270 nM)
# Summary of the method: (§1)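 Binding z-scores take random background probes as their reference. They come from custom Agilent 4×180K protein-binding microarrays incubated 1 h with ligand-free nuclear receptor dimers, with antibodies against each partner (one per run) detecting binding. Scanned fluorescence was regression-normalized.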
# [2] = test system: RARg:RXRa (NR concentration 270 nM, RXRa partner concentration 90 nM)
# Summary of the method: as §1
# [3] = test system: RARg homodimer (NR concentration 270 nM)
# Summary of the method: as §1
# [4] = test system: RXRa DBDmut IVT, anti-RXR (DBD mutation: RXRa K156A/R161A, NR concentration 90 nM)
# Summary of the method: as §1
# [5] = test system: RXRa homodimer (NR concentration 180 nM)
# Summary of the method: as §1
# [6] = test system: THRa:RXRa (NR concentration 90 nM, RXRa partner concentration 90 nM)
# Summary of the method: as §1
# [7] = test system: THRa homodimer (NR concentration 90 nM)
# Summary of the method: as §1
# [8] = test system: VDR:RXRa (NR concentration 270 nM, RXRa partner concentration 90 nM)
# Summary of the method: as §1
# [9] = test system: VDR homodimer (NR concentration 270 nM)
# Summary of the method: as §1
sequence,measurement,setting,value
ATCTCTAGGTAAAGATAATTCAGTGAATGCAAAT,PBM binding z-score,[1],-0.268
same,PBM binding z-score,[2],0.658
same,PBM binding z-score,[3],0.648
same,PBM binding z-score,[4],0.0492
same,PBM binding z-score,[5],0.365
same,PBM binding z-score,[6],0.654
same,PBM binding z-score,[7],0.0536
same,PBM binding z-score,[8],0.0441
same,PBM binding z-score,[9],-0.00622
CCGACTGGGGCAAGGTTACCATGACGCACAGCCA,PBM binding z-score,[1],1.41
same,PBM binding z-score,[2],1.07
same,PBM binding z-score,[3],1.09
same,PBM binding z-score,[4],-0.669
same,PBM binding z-score,[5],1.13
same,PBM binding z-score,[6],1.21
same,PBM binding z-score,[7],0.0571
same,PBM binding z-score,[8],-0.0991
same,PBM binding z-score,[9],-0.0501
ATATGTAGGTTATCGGGTCAATCAGTTTGCGCAT,PBM binding z-score,[1],3.02
same,PBM binding z-score,[2],3.59
same,PBM binding z-score,[3],2.68
same,PBM binding z-score,[4],1.45
same,PBM binding z-score,[5],3.75
same,PBM binding z-score,[6],3.3
same,PBM binding z-score,[7],2.53
same,PBM binding z-score,[8],5.29
same,PBM binding z-score,[9],2.85
CCTCGGAGGAGAGAAGGTCAGAGCTGTCCGCTTT,PBM binding z-score,[1],2.71
same,PBM binding z-score,[2],1.89
same,PBM binding z-score,[3],1.69
same,PBM binding z-score,[4],-0.424
same,PBM binding z-score,[5],1.89
same,PBM binding z-score,[6],1.59
same,PBM binding z-score,[7],-0.246
same,PBM binding z-score,[8],0.722
same,PBM binding z-score,[9],-0.0749
CCGACTGGGGCAAAGGTTACCATCCTCAGTACGA,PBM binding z-score,[1],2.19
same,PBM binding z-score,[2],3.56
same,PBM binding z-score,[3],1.56
same,PBM binding z-score,[4],-0.109
same,PBM binding z-score,[5],4.04
same,PBM binding z-score,[6],1.77
same,PBM binding z-score,[7],-0.0864
same,PBM binding z-score,[8],1.37
same,PBM binding z-score,[9],-0.138
GATACCGGGTCAAGGCCAGAGTACGCGTATTGAT,PBM binding z-score,[1],3.05
same,PBM binding z-score,[2],4.34
same,PBM binding z-score,[3],3.93
same,PBM binding z-score,[4],0.478
same,PBM binding z-score,[5],4.58
same,PBM binding z-score,[6],3.49
same,PBM binding z-score,[7],1.25
same,PBM binding z-score,[8],3.11
same,PBM binding z-score,[9],1.07
TAGCCTAGGTGAGATCGGGCCAGTATACGCTATA,PBM binding z-score,[1],-0.246
same,PBM binding z-score,[2],-0.235
same,PBM binding z-score,[3],0.0324
same,PBM binding z-score,[4],-1.2
same,PBM binding z-score,[5],-0.204
same,PBM binding z-score,[6],1.52
same,PBM binding z-score,[7],-0.733
same,PBM binding z-score,[8],-0.592
same,PBM binding z-score,[9],-0.357
ATATGTAGGTTATCGGGTCGTTCAGTTTGCGCAT,PBM binding z-score,[1],1.68
same,PBM binding z-score,[2],1.39
same,PBM binding z-score,[3],1.28
same,PBM binding z-score,[4],1.06
same,PBM binding z-score,[5],1.57
same,PBM binding z-score,[6],1.93
same,PBM binding z-score,[7],1.55
same,PBM binding z-score,[8],3.89
same,PBM binding z-score,[9],2.55
CCTGCTAGGTCATTGTCAGCTAATCTACAGTATG,PBM binding z-score,[1],2.45
same,PBM binding z-score,[2],3.06
same,PBM binding z-score,[3],3.95
same,PBM binding z-score,[4],2.93
same,PBM binding z-score,[5],1.9
same,PBM binding z-score,[6],2.61
same,PBM binding z-score,[7],0.862
same,PBM binding z-score,[8],1.66
same,PBM binding z-score,[9],1.14
ATCGAAAGGACGTGAGGTGAGTATACAGAAAGGC,PBM binding z-score,[1],0.895
same,PBM binding z-score,[2],0.703
same,PBM binding z-score,[3],1.12
same,PBM binding z-score,[4],-0.854
same,PBM binding z-score,[5],0.282
same,PBM binding z-score,[6],1.89
same,PBM binding z-score,[7],0.987
same,PBM binding z-score,[8],-0.301
same,PBM binding z-score,[9],0.126
AGAATGAGGTTATTAAGATCAGAGAATTGCGGTC,PBM binding z-score,[1],0.575
same,PBM binding z-score,[2],1.21
same,PBM binding z-score,[3],0.933
same,PBM binding z-score,[4],1.88
same,PBM binding z-score,[5],1.7
same,PBM binding z-score,[6],2.06
same,PBM binding z-score,[7],0.584
same,PBM binding z-score,[8],2.56
same,PBM binding z-score,[9],1.11
ACTTGCAGGCCAAGGGTCACTCAAGATTAGTCCG,PBM binding z-score,[1],4.01
same,PBM binding z-score,[2],4.38
same,PBM binding z-score,[3],3.9
same,PBM binding z-score,[4],0.954
same,PBM binding z-score,[5],4.47
same,PBM binding z-score,[6],2.89
same,PBM binding z-score,[7],0.244
same,PBM binding z-score,[8],3.05
same,PBM binding z-score,[9],1.36
TCTAGCAGGCCAGAGGGTCACTCGAGAGGTACGG,PBM binding z-score,[1],2.65
same,PBM binding z-score,[2],2.47
same,PBM binding z-score,[3],2.33
same,PBM binding z-score,[4],0.0685
same,PBM binding z-score,[5],2.58
same,PBM binding z-score,[6],1.37
same,PBM binding z-score,[7],-0.427
same,PBM binding z-score,[8],1.39
same,PBM binding z-score,[9],0.163
CCTGACGGGTCACGAGGTTATAGCACGACGAGCG,PBM binding z-score,[1],3.55
same,PBM binding z-score,[2],5.83
same,PBM binding z-score,[3],5.33
same,PBM binding z-score,[4],1.42
same,PBM binding z-score,[5],6.19
same,PBM binding z-score,[6],3.3
same,PBM binding z-score,[7],1.14
same,PBM binding z-score,[8],4.62
same,PBM binding z-score,[9],1.87
CCTTACGGGTCACGCCAGGTTATAGCATCGGAGT,PBM binding z-score,[1],3.89
same,PBM binding z-score,[2],5.65
same,PBM binding z-score,[3],5.54
same,PBM binding z-score,[4],1.75
same,PBM binding z-score,[5],6.22
same,PBM binding z-score,[6],5.03
same,PBM binding z-score,[7],0.956
same,PBM binding z-score,[8],5.36
same,PBM binding z-score,[9],0.985
GGAACGAGGGCAAGTTGATAGCCGAGTTTGATGG,PBM binding z-score,[1],1.56
same,PBM binding z-score,[2],1.84
same,PBM binding z-score,[3],2.12
same,PBM binding z-score,[4],2.37
same,PBM binding z-score,[5],0.956
same,PBM binding z-score,[6],1.22
same,PBM binding z-score,[7],-0.266
same,PBM binding z-score,[8],1.04
same,PBM binding z-score,[9],1.92
CGAACTAGGTCAGAAGAGGACAGTGAAGGATGAT,PBM binding z-score,[1],2.53
same,PBM binding z-score,[2],2.68
same,PBM binding z-score,[3],3.66
same,PBM binding z-score,[4],0.392
same,PBM binding z-score,[5],1.03
same,PBM binding z-score,[6],4.34
same,PBM binding z-score,[7],0.406
same,PBM binding z-score,[8],1.69
same,PBM binding z-score,[9],0.275
TATACAGGGTCAAAGGACAGAGTACGAATGTCGA,PBM binding z-score,[1],3.47
same,PBM binding z-score,[2],5.29
same,PBM binding z-score,[3],5.03
same,PBM binding z-score,[4],3.17
same,PBM binding z-score,[5],6.26
same,PBM binding z-score,[6],3.7
same,PBM binding z-score,[7],1.21
same,PBM binding z-score,[8],4.6
same,PBM binding z-score,[9],2.76
TTACCAAGGAGAAGGTCGTTGATCCCTCTGTAGA,PBM binding z-score,[1],0.592
same,PBM binding z-score,[2],0.225
same,PBM binding z-score,[3],0.0485
same,PBM binding z-score,[4],-0.392
same,PBM binding z-score,[5],1.27
same,PBM binding z-score,[6],0.759
same,PBM binding z-score,[7],-0.096
same,PBM binding z-score,[8],0.838
same,PBM binding z-score,[9],0.372
CCGACTGGGGCAGGAAGGTTACCATACCATCCGG,PBM binding z-score,[1],1.15
same,PBM binding z-score,[2],0.592
same,PBM binding z-score,[3],0.687
same,PBM binding z-score,[4],-1.31
same,PBM binding z-score,[5],0.585
same,PBM binding z-score,[6],0.142
same,PBM binding z-score,[7],-0.486
same,PBM binding z-score,[8],0.235
same,PBM binding z-score,[9],-0.24
TCATATAGGTAACCAGGTGAAAGTCCGTAAGTTA,PBM binding z-score,[1],0.957
same,PBM binding z-score,[2],0.558
same,PBM binding z-score,[3],0.452
same,PBM binding z-score,[4],1.38
same,PBM binding z-score,[5],1.25
same,PBM binding z-score,[6],1.73
same,PBM binding z-score,[7],1.05
same,PBM binding z-score,[8],1.06
same,PBM binding z-score,[9],0.27
CCTCGGCGGACAACAGGAGGTCAGAGCTGCCAGA,PBM binding z-score,[1],2.88
same,PBM binding z-score,[2],2.16
same,PBM binding z-score,[3],2.04
same,PBM binding z-score,[4],-0.404
same,PBM binding z-score,[5],1.71
same,PBM binding z-score,[6],1.75
same,PBM binding z-score,[7],0.00224
same,PBM binding z-score,[8],0.818
same,PBM binding z-score,[9],0.257
GCTATTAGTTGAAAGGGCAAACGAATGATTCTCG,PBM binding z-score,[1],1.86
same,PBM binding z-score,[2],1.24
same,PBM binding z-score,[3],1.06
same,PBM binding z-score,[4],0.931
same,PBM binding z-score,[5],1.38
same,PBM binding z-score,[6],0.777
same,PBM binding z-score,[7],-0.332
same,PBM binding z-score,[8],0.622
same,PBM binding z-score,[9],0.589
GGAACGAGGGCATGTTGATAGCAGAGTTTGATGG,PBM binding z-score,[1],1.11
same,PBM binding z-score,[2],0.813
same,PBM binding z-score,[3],1.38
same,PBM binding z-score,[4],2.25
same,PBM binding z-score,[5],0.438
same,PBM binding z-score,[6],1.1
same,PBM binding z-score,[7],0.428
same,PBM binding z-score,[8],0.929
same,PBM binding z-score,[9],1.6
